From PubChem BioAssay AID651994 (Sanford-Burnham Center for Chemical Genomics, 2013) come the findings set out here.

SMILES strings stand for the structures. In all, about 2,500 compounds went through this assay and about 790 (32%) were called active. Not all results are given here. Unmarked numbers belong to inactive results.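 How the source made its calls: active means mean cytotoxicity at 5 µM above about 25% (limit read from the data); inactive means the rest.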

This experiment is described as follows: cell viability loss, Sufu-null reporter line – ATP luminescence, single concentration, cytotoxicity control for Gli-SUFU antagonist project, confirmation (AID 651994).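 Further: cells exposed to compound overnight for roughly 16 to 18 hours; plate controls were DMSO wells with cells for no effect and medium without cells for full effect.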 The following applies: Sufu-KO-LIGHT cells cytotoxicity, at 5 µM, hits give high values.
For `CCCOc1ccc(Cc2c(Cl)nc(SC)nc2NC)cc1`, the cytotoxicity was 31.8% (active).
Turning to `O=C1C=C(c2ccnc3cc(Cl)ccc23)C[C@@H](c2ccc3c(c2)OCO3)C1`, the cytotoxicity was 30.6% (active).
On to `CCOc1cccc(/C=N/NC(=S)NCCN2CCOCC2)c1O`, for which the cytotoxicity is 20.7%.
Consider `COc1ccc(C(=O)NCc2nnc(SCCOc3ccccc3)n2C)cc1`, for which the cytotoxicity was 10.2%.
In the case of `O=C(Nc1cccc(S(=O)(=O)Nc2ccc(Cl)cc2)c1)c1ccc2c(c1)OCCO2` it was 28.9% (active).
Take `Cn1c(=O)c2c(nc(NCCc3ccccc3)n2Cc2ccccc2)n(C)c1=O`: the cytotoxicity is 34.7% (active).
The result for `CCOC(=O)c1cnc(-n2nc(C)cc2C)nc1NNc1cc(C)nc(-c2ccccc2)n1` reads 24%; that for `Cc1ccc(S(=O)(=O)N2C[C@@H]3CCCC[C@@H]3[C@@H](C)[C@H]2c2cn(Cc3ccccc3)c3ccc(F)cc23)cc1`, 7.61%; that for `CCCC1=Nc2cc(C(=O)NCc3ccco3)ccc2Sc2ccccc21`, 53.8% (active).
The result for `Cc1onc(-c2ccccc2)c1C(=O)Nc1ccccc1C#N` reads 7.65%; that for `Cc1cccc(NS(=O)(=O)c2ccc(-c3cnc(C4CC4)o3)cc2)c1`, 54.4% (active); that for `CCOc1ccc(-n2c(O)c(/C=N/Nc3nc(C)cc(C)n3)c3ccccc3c2=O)cc1`, 17.6%.
Take `COCCn1c(CN2CCC(Cc3ccccc3)CC2)nc2c1c(=O)n(C)c(=O)n2C`: the cytotoxicity is 19.8%.
In the case of `Cc1ccc(S(=O)(=O)NC(C)C(=O)Nc2ccccc2C(=O)N2CCCC2)cc1` (configuration not stated) it was 12.8%.
In the case of `CC(C)C(=O)Nc1nnc(SCC(=O)N2C(C)CCCC2C)s1` (configuration not stated) it was 1.96%; in that of `N#CC(C#N)=CN=c1ccn(Cc2ccc(Cl)cc2Cl)cc1`, 29.5% (active).
On to `CCCc1nc(N)nc2c1C(=O)CC(C)(C)C2`, for which the cytotoxicity is 5.9%.
As for `CCC1CCCCN1CCCNC(=O)Cn1nc(-c2ccccc2)ccc1=O` (configuration not stated), the cytotoxicity was 20.3%.
Take `CCc1c(C)nc2cc(C)[nH]n2c1=O`: the cytotoxicity was 10.3%.
For `Cc1cc(C(=O)CSc2nc(N)cc(=O)[nH]2)c(C)n1-c1cccc(F)c1`, the cytotoxicity was 34.2% (active).
The result for `COc1ccccc1CNC(=O)C1CCN(c2nc3ccccc3o2)CC1` reads 17.9%.
In the case of `CC(=O)/C(=N\Nc1ccc(Cl)cc1Cl)Sc1cccc2cccnc12` it was 25.7% (active); in that of `O=C(Cn1cc(C(=O)C2CC2)c2ccccc21)Nc1ccccc1Cl`, 16.3%; in that of `CCCCNc1nc2c(c(=O)n(C)c(=O)n2C)n1Cc1cccc(OC)c1`, 44.5% (active).
For `COc1cc(C(=O)OC2CCOC2=O)c([N+](=O)[O-])cc1OC` (configuration not stated), the cytotoxicity was 3.16%.
Consider `CN(C)C(CNC(=O)Cc1ccc([N+](=O)[O-])cc1)c1ccccc1` (configuration not stated), for which the cytotoxicity is 15.4%.
For the molecule `CCOc1ccc(-n2c(O)c(/C=N/c3ccnn3Cc3ccncc3)c3ccccc3c2=O)cc1`, the cytotoxicity was 23.8%.
With `COc1ccccc1C1C2=C(COC2=O)Nc2cc3c(cc21)OCO3` (configuration not stated), the cytotoxicity was 50.9% (active).
For `COC(=O)c1ccccc1NC(=O)C1(S(=O)(=O)c2ccc(Cl)cc2)CC1`, the cytotoxicity was -1.28%.
Turning to `O=C(CN1C(=O)c2ccccc2S1(=O)=O)N1CCc2ccccc21`, the cytotoxicity was 36.9% (active).
`Cc1ccc(S(=O)(=O)N(Cc2cc3ccccc3[nH]c2=O)CC2CCCO2)cc1` (configuration not stated): the cytotoxicity was 5.2%.
Turning to `O=C(Nc1nc2ccc([N+](=O)[O-])cc2s1)c1ccc(S(=O)(=O)N2CCCc3ccccc32)cc1`, the cytotoxicity is 23.2%.
In the case of `O=C(Nc1cc2c3c(c1)C1CCCC1CN3CC1CCCC21)c1ccc([N+](=O)[O-])cc1` (configuration not stated) it was 29.3% (active).
The result for `CCNC(=S)N(CCN(CC)CC)Cc1cc2cc3c(cc2[nH]c1=O)OCO3` reads 6.68%.
With `CCOC(=O)c1ccc(NC(=O)Cn2cnc3cc(C)c(C)cc32)cc1`, the cytotoxicity was 24.9%.
In the case of `CNc1ccc(SC#N)cc1`, the cytotoxicity is 3.32%.
For `CC(=O)OCCC(C)C`, the cytotoxicity is -7.84%.
On to `CCCOc1ccccc1C1CC(=O)Nc2cc3c(cc21)OCO3` (configuration not stated), for which the cytotoxicity is 48.1% (active).
In the case of `O=C(Nc1ccnn1C1CCN(C/C=C/c2ccc(F)cc2)CC1)C1CCCC1` it was 2.29%.
Consider `Cc1ccc(-c2nc3c(cnn3-c3ccccc3)c(=O)o2)cc1`, for which the cytotoxicity is 8.43%.
On to `Cc1cc(NC(=O)c2cccc(N3C(=O)CCC3=O)c2)no1`, for which the cytotoxicity is 8.93%.
For the molecule `CCN(CC)CCNC(=O)c1ccc(NC(=O)c2cc(-c3ccncc3)nc3ccccc23)cc1`, the cytotoxicity is 16.3%.
As for `CN1C(CC(=O)Nc2ccc(Br)cc2)c2ccccc2CC1(C)C` (configuration not stated), the cytotoxicity was 15.7%.
Turning to `NS(=O)(=O)c1ccc(CCNC(=O)CCCn2c(SCC(=O)N3CCCC3)nc3ccsc3c2=O)cc1`, the cytotoxicity is -12.7%.
In the case of `CC(C)Oc1ccc(/C=N/NC(=O)c2nnn(-c3nonc3N)c2CN(C)C2CCCCC2)cc1` it was 9.64%.
Consider `CNc1nnc(-c2ccco2)s1`, for which the cytotoxicity was -0.36%.
As to `COc1cccc2cc(C(N)=O)/c(=N\NC(=O)c3ccccc3)oc12`, the cytotoxicity was 19.1%.
For the molecule `CC(=O)N1CCCc2cc(S(=O)(=O)N3CCCC(C(=O)N4CCN(c5cccc(Cl)c5)CC4)C3)ccc21` (configuration not stated), the cytotoxicity is 24.2%.
For `CN(C)c1cc[n+](Cc2ccccc2)cc1`, the cytotoxicity is 33.3% (active).
In the case of `NC(N)=Nc1nc(-c2ccccc2)c2cc(Cl)ccc2n1`, the cytotoxicity is 27.1% (active).
Regarding `CC1(C)Cc2ccccc2/C(=C/C(=O)c2ccccc2)N1`, the cytotoxicity was 4.12%.
Take `C=CCOC(=O)C1=C[C@@H](c2ccc3c(c2)OCO3)C[C@@H](OCCCCO)O1`: the cytotoxicity was 2.89%.
Consider `Cc1ccccc1C(=O)NC(=S)Nc1ccc(N2CCN(C(=O)c3ccccc3)CC2)cc1`, for which the cytotoxicity is 32.2% (active).
`CC1CC2=C(CC1/C=N/NC(N)=S)C(C)(C)CCC2` (configuration not stated): the cytotoxicity was 11.9%.
For the molecule `CCN(CC)S(=O)(=O)c1ccc(Cl)c(C(=O)NC(C)C(c2cccs2)N2CCCC2)c1` (configuration not stated), the cytotoxicity is 13.4%.
The result for `COc1ccc(C(=O)NC2CCCc3c2cnn3-c2cccc(C)c2C)c(OC)n1` (configuration not stated) reads 26.7% (active).
As to `CCN1/C(=C/C(=S)Nc2ccccc2)Sc2ccccc21`, the cytotoxicity is -1.08%.
`CCN(CCO)C(=S)Nc1cc(C(=O)OC)ccc1C(=O)OC`: the cytotoxicity was 18.2%.
Take `O=C1/C(=C/c2ccc(F)cc2)SC(=S)N1NS(=O)(=O)c1ccccc1`: the cytotoxicity is 16.4%.
For the molecule `CC(C)(CNC(=O)c1ccc(Cl)c(S(=O)(=O)N2CCc3ccccc3C2)c1)N1CCOCC1`, the cytotoxicity is 17.5%.
The result for `Cc1cc(C)c(SCCc2ccncc2)c(C)c1` reads 29.5% (active); that for `COc1ccc(OC)c(Cc2cnc3nc(N)nc(N)c3c2C)c1`, 15.7%; that for `c1c2c(cc3sc(N4CCCCC4)nc13)OCCO2`, 51.8% (active).
The result for `COC(=O)c1ccc(CSc2nnc(N)s2)o1` reads 21.4%.
Turning to `COc1ccc2c(C)cc3nnnn3c2c1`, the cytotoxicity was 27% (active).
Consider `CN(C)CCN(C(=O)C1CCCCC1)c1nc2cc3c(cc2s1)OCO3`, for which the cytotoxicity is 20.3%.
The result for `O=[N+]([O-])c1ccc(N2CCN(CC(O)COc3ccccc3)CC2)cc1` (configuration not stated) reads 30.6% (active); that for `O=C(C[C@H]1C/C=C\C[C@@H](NC(=O)OCC2c3ccccc3-c3ccccc32)C(=O)O[C@@H](c2ccccc2)CNC1=O)N[C@H](CO)Cc1ccccc1`, 18.6%.
The result for `Cc1cc([N+](=O)[O-])c(-c2ccc(/C=N/n3cnnc3)o2)cc1Cl` reads 3.83%; that for `COc1ccc(OC)c(/C=N/NC(=O)c2ccc[n+](CC(=O)c3ccccc3)c2)c1`, 26.3% (active).
The result for `CC(=O)Nc1cccc(OCC(=O)/C=C2\N(C)c3ccccc3C2(C)C)c1` reads 23.9%.
Regarding `O=C(NCCOCc1ccc(Cl)cc1)c1ncn[nH]1`, the cytotoxicity is 18.8%.
The result for `CN(c1ccc2nc3ccccc3c(=O)n2n1)C1CCCCC1` reads 84.2% (active); that for `CC(=O)Nc1ccc(NC(=O)c2ccc3c(c2)C(=O)N(c2ccccc2C)C3=O)cc1`, 24.5%; that for `COc1ccc(Cc2nnc(N/N=C/c3ccccc3O)[nH]c2=O)cc1OC`, 43.8% (active).
Take `Cc1cc2[nH]ncc2cc1NC(=S)NC(=O)c1ccccc1`: the cytotoxicity was 2.37%.
The result for `COc1ccc(/C=N/N=C2/C(=O)Nc3ccccc32)cc1O` reads -0.38%.
